Most compounds without a hit are left out; they make up all but 19% or so of the library.
KB-3-1 tox – kills parental KB-3-1 adenocarcinoma cells. KB-3-1 viability, CellTiter-Glo ATP luminescence, 72 h. Potency, µM (top dose mostly 46.1 µM), most hits filed as cytotoxic. 400,000 tested, 1.4% active; further: nearly all actives have a fitted effect of over 60% in size
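Screening of KB-3-1 cells (DMEM, 10% FBS, phenol-red free) ran from lowest to highest compound concentration; after 72 h at 37 °C viability was read luminescently and curves fitted.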
HT1080NT lethal – kills 2HG-producing HT-1080-NT fibrosarcoma cells. HT-1080-NT fibrosarcoma viability, CellTiter-Glo ATP luminescence, 48 h. Potency, µM (highest dose often 46.1 µM), inactives show at the highest dose activity, negative = less viability, actives largely listed as cytotoxic. 360,000 tested, 1.6% active. AID 686970;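 further: NT is the 2HG producing partner of a matched IDH1 knockdown line; 0% = DMSO-treated cells and -100% = media-only wells without cells; nearly all actives have a fitted effect of over 55% in size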
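A 48-hour cytotoxicity screen used HT-1080-NT cells plated 2 hours before compound delivery. ATP-based CellTiter-Glo luminescence measured viability, normalized to DMSO and no-cell controls.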
TDP1 cell CPT – growth inhibition of DT40 Tdp1-/-;hTDP1 cells with camptothecin (screen for TDP1 inhibitors); Potency, µM (top dose mostly 46.2 µM), for the others: top-dose activity change, negative = growth inhibition, actives largely listed as inhibitors; chicken DT40 Tdp1-/-;hTDP1 cells + 20 nM CPT, ATP luminescence, 48 h; 420,000 tested, 12% active; AID 686979; further: nearly all actives have a fitted effect of over 55% in size
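Cell growth measured by CellTiter-Glo luminescence after a minimum 48 h, 37 C compound exposure with 20 nM CPT in Tdp1-knockout DT40 cells stably expressing hTDP1, seeded 400/well; qHTS titration format.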
KB-V1 MDR tox – KB-V1 MDR subline cytotoxicity; Potency, µM (top dose mostly 46.1 µM), hits mostly cytotoxic; KB-V1 MDR cells viability, CellTiter-Glo, 72 h; 400,000 tested, 3.4% active; further: nearly all actives have a fitted effect of over 60% in size
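Luminescent ATP read-out (CellTiter-Glo, 10 min) measures survival of drug-selected KB-V1 MDR cells after 72 h, 37 degrees C compound exposure. Medium: phenol-red-free DMEM, 10% FBS. Values from fitted concentration-response curves.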
HT1080 IDH1KD tx – toxicity to HT-1080 IDH1 knockdown cells (counter line). HT-1080 IDH1 knockdown viability, ATP luminescence, 48 h. Potency, µM (series often up to 46.1 µM), for inactives: top-dose activity, negative = toxicity, hits mostly cytotoxic. 360,000 tested, 2% active. AID 686971;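 further: 0% = DMSO wells and -100% = cell-free medium wells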
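Using the IDH1-knockdown HT-1080 line run in the same batch and compound series as the NT line, viability after 48 h at 37 °C was determined by CellTiter-Glo luminescence and expressed as % activity.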
DT40 TDP1 no CPT – qHTS for Inhibitors of human tyrosyl-DNA phosphodiesterase 1 (TDP1): qHTS in cells in absence of CPT; 420,000 tested, 15% active; AID 686978, 2013; Potency, µM (highest dose often 46.2 µM), without a hit: at the highest dose activity change, negative = growth inhibition, hits mostly inhibitors; DT40 Tdp1-/- hTDP1 cells, no CPT, ATP luminescence, 48 h; further: nearly all actives have a fitted effect of over 55% in size
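Chicken DT40 Tdp1-/- cells stably complemented with human TDP1 were seeded at 400 cells/well with DMSO in place of 20 nM camptothecin. After compound pinning, cells grew at least 48 hr at 37 °C; viability read by CellTiter-Glo luminescence.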
Active calls of the source: *; i = inactive; ? = inconclusive; . = no result given; [ ] = dose if it differs, or a comment. The call rests on the fitted dose curve; in most records, active means well fitted curve in the direction sought with a large enough effect; inconclusive means small, poorly fitted or top-dose-only effect, or another doubt; inactive means no such curve, though single readings can be large; an effect the other way counts as inactive or inconclusive. Unless noted, on the % scale 0 is the no-effect control and ±100 the full control effect; potency means the concentration at half of the fitted maximal effect.

SMILES | KB-3-1 tox | HT1080NT lethal | TDP1 cell CPT | KB-V1 MDR tox | HT1080 IDH1KD tx | DT40 TDP1 no CPT
Cc1ccc(CNS(=O)(=O)c2ccc3c(c2)NC(=O)CS3)cc1 | i | -5.3% | ? | i | -0.2% | 14.6µM*
CCCCn1c(-c2cccc(Br)c2)nc2cc3[nH]c(=O)c(C(C)C)nc3cc21 | ? | -21.1% | 18.4µM* | i | -21.4% | 25.9µM*
COC(=O)c1c(C)[nH]c(C(=O)C(C)OC(=O)c2cnc(C)cn2)c1C (centres undefined) | ? | -0.5% | -18.5% | ? | 16.2% | 2.8%
CCC(=O)N1CCN(c2ccccc2NC(=S)NC(=O)c2ccco2)CC1 | i | -0.1% | ? | ? | -4.9% | ?
Cc1cccc(-n2cnc3cc(C(=O)N4CCc5ccccc54)ccc32)c1 | i | 8.5% | -12.7% | 13µM* | 5.3% | ?
Cc1ccc(CSc2nccc(-c3c(C)nc4ccccn34)n2)cc1 | 18.4µM* | 1.7% | ? | 6.51µM* | 1.1% | 16.4µM*
Cc1ccc2cc(CN(C(=O)c3ccco3)c3ccccc3)c(=O)[nH]c2c1 | i | -1.4% | ? | i | -0.7% | -52.2%
N#Cc1c(-c2ccccc2)cc(-c2ccccc2)nc1SCCC(=O)O | ? | ? | ? | i | ? | ?
O=C(CNC(=O)C(c1ccccc1)c1ccccc1)N/N=C\c1ccc(C(=O)O)cc1 | i | 14.5% | 0.8% | ? | 11.2% | -10.7%
CCOc1ccc(S(=O)(=O)N2CCN(C(=O)c3cc4c(s3)CCCC4)CC2)cc1 | 11.6µM* | -2.9% | 16.4µM* | 3.26µM* | -1.5% | ?
O=C(Nc1cc(Cl)ccc1O)c1cc2n(n1)C(C(F)(F)F)CC(c1ccc3c(c1)OCO3)N2 (centres undefined) | i | -23.2% | 23.1µM* | ? | -13.1%[9.24 µM] | 16.4µM*
Cc1cc(C)n(CC(C)(O)c2ccccc2)n1 (centres undefined) | i | 0.8% | -5.6% | i | -1.3% | -16.0%
CCc1ccc(C(=O)NNC(=O)c2ccc(=O)n(C)n2)cc1 | i | 0.0% | -8.9% | i | 7.1% | 0.3%
COc1ccc(C)cc1Nc1ncnc2c1c(-c1ccccc1)cn2-c1ccc(C)cc1 | . | . | 0.7% | . | . | -21.6%
Cc1ccc(CNC(=O)c2cnc(N3CCCCC3)c3ccccc23)cc1 | i | . | ? | i | . | 16.4µM*
O=C(COc1ccccc1F)Nc1ccc2[nH]c(=O)[nH]c2c1 | ? | 10.4% | -26.6% | 6.51µM* | 0.7% | -26.7%
COc1ccc(-c2ccc(C(=O)Nc3ccccc3)c3occc23)c(C)c1 | ? | ? | 20.6µM* | ? | ? | ?
CCOC(=O)C1=C(COC(=O)c2ccc3ccccc3c2O)NC(=O)NC1C (centres undefined) | i | -21.1% | ? | i | -8.4% | ?
O=C(C[C@H]1C/C=C\C[C@H](Cc2ccc(F)cc2)C(=O)O[C@@H](c2ccccc2)CNC1=O)NCCO | ? | 2.7% | ? | i | 0.9% | ?
O=C(COC(=O)Cn1cnc2ccccc2c1=O)Nc1cc(Cl)ccc1[N+](=O)[O-] | i | 1.0% | -25.7% | i | 2.6% | 3.6%
COCCOC(=O)c1[nH]c2c(c1C)C(=O)CC(c1ccc(F)cc1)C2 (centres undefined) | 7.31µM* | ? | 3.26µM* | ? | 23.1µM* | 5.8µM*
CCCNC(=O)Cn1nc(-c2ccc(C)cc2)c2cnc3ccc(CC)cc3c21 | i | . | -24.7% | i | . | -8.0%
CCOc1ccc2ccccc2c1C(=O)NCC(c1ccc(N(C)C)cc1)N(C)C (centres undefined) | i | -21.2% | ? | i | -9.5% | -24.0%
Cc1ccc(-c2nnc(Nc3cccc(Br)c3)c3ccccc23)cc1S(=O)(=O)N1CCCCC1 | i | . | -25.3% | i | . | -23.7%
Cc1ccc(CCNC(=O)CCCc2nnc3n(C)c(=O)c4sccc4n23)cc1 | i | . | ? | i | . | ?
SMILES | KB-3-1 tox | HT1080NT lethal | TDP1 cell CPT | KB-V1 MDR tox | HT1080 IDH1KD tx | DT40 TDP1 no CPT
COc1ccc(-c2cc(C(=O)N3CCN(c4ncccn4)CC3)c3ccccc3n2)cc1 | i | 0.5% | ? | ? | -3.4% | ?
Cc1ccc(-n2[nH]c(C)c(/C=N/Nc3ccc([N+](=O)[O-])cc3[N+](=O)[O-])c2=O)cc1 | ? | ? | 20.6µM* | 16.4µM* | 23.1µM* | 14.6µM*
CCOC(=O)C1(Cc2ccccc2Cl)CCN(C(=O)CN2CCOC2=O)CC1 | i | 3.7% | -22.8% | i | 9.4% | -6.8%
CSCC[C@H](NC(=O)C1CCN(S(=O)(=O)c2ccc(C)cc2)CC1)C(=O)NC1CCS(=O)(=O)C1 (some centres undefined) | i | 1.3% | 3.5% | i | -3.4% | 9.7%
COc1cccc(C(=O)NCCN2C(=O)S/C(=C/c3cccs3)C2=O)c1OC | i | -10.7% | -25.0% | i | -7.1% | ?
CCc1ccccc1NC(=O)Cn1c(=O)ccc2cc(S(=O)(=O)N3CCC(C)CC3)ccc21 | i | . | ? | i | . | ?
COc1ccc(-c2c(-c3ccc(O)cc3O)n[nH]c2C)cc1OC | ? | ? | ? | ? | ? | 18.4µM*
O=S(=O)(Nc1nc2ccccc2nc1N1CCc2ccccc2C1)c1ccc(Br)cc1 | ? | -19.7% | ? | i | ? | 18.4µM*
N#Cc1ccc(N2Cc3ccccc3C2=NC(=O)c2cccs2)cc1 | i | 3.8% | -21.5% | 18.4µM* | 1.6% | 1.5%
Cc1ccc(N(CC(=O)NCCSc2nc3ccccc3s2)S(=O)(=O)c2ccccc2)c(C)c1 | ? | -7.3% | ? | 8.2µM* | -20.3% | 25.9µM*
COc1ccccc1NS(=O)(=O)c1cc(NC(=O)c2ccccc2[N+](=O)[O-])ccc1N1CCOCC1 | i | 3.2% | ? | i | -12.3% | ?
Cc1ccc(S(=O)(=O)n2cc(C=O)c3ccccc32)cc1 | i | 16.4µM* | ? | i | 23.1µM* | ?
Cc1cc(C(=O)COC(=O)c2ccc(O)cc2O)c(C)n1C(C)C | i | -14.5% | 18.4µM* | i | -18.8% | 13µM*

Screening results (PubChem BioAssay)
